Read-outs that look alike come from different tables or passages of the source.

The values that follow come from PMC11062922 (Nature Chemical Biology, 2023).

What all share (design): species or system human, MV4-11 + K-562 + COLO205 + SK-N-BE2 + OVCAR-8
One assay relates to MAP4K5. The note with it: read-out: apparent Kd, compound concentrations: 100 nM and 1000 nM (sheet 'Samples'), n = 1.
A further assay relates to TAOK1. As to conditions: read-out: apparent Kd, n = 1.
In the next assay the test system is CSNK1A1. As to conditions: read-out: apparent Kd, n = 1.
The subject of the next assay is CSNK1D. The note with it: read-out: apparent Kd; compound concentrations:100 nM and 1000 nM (sheet 'Samples'); n = 1.
Another assay has as its system NLK. As to conditions: read-out: apparent Kd; compound concentrations:100 nM and 1000 nM (sheet 'Samples'); n = 1.
A further assay has as its system TGFBR2. The note with it: read-out: apparent Kd; compound concentrations:100 nM and 1000 nM (sheet 'Samples'); n = 1.
For a further assay, the system named is NQO2. The note with it: read-out: apparent Kd, n = 1.
The next assay concerns EPHA4. The note with it: read-out: apparent Kd, n = 1.
The test system of the next assay is EPHB1. The note with it: read-out: apparent Kd, n = 1.
The next assay has as its system EPHB2. The note with it: read-out: apparent Kd, n = 1.
For another assay, the system named is EPHB4. As to conditions: read-out: apparent Kd, n = 1.
In a further assay the test system is EPHA2. The note with it: read-out: apparent Kd; compound concentrations: 100 nM and 1000 nM (sheet 'Samples'), CATDS: 2.7940284559804102E-2; n = 1.
In a further assay the test system is PDGFRB. The note with it: read-out: apparent Kd, compound concentrations: 100 nM and 1000 nM (sheet 'Samples'), n = 1.
The next assay concerns PIK3CD. The note with it: read-out: apparent Kd, compound concentrations: 100 nM and 1000 nM (sheet 'Samples'), n = 1.
For the next assay, the system named is NQO1. The note with it: read-out: apparent Kd, n = 1.
A further assay has as its system BUB1. As to conditions: read-out: apparent Kd, n = 1.
A further assay has as its system PRKD3. As to conditions: read-out: apparent Kd, n = 1.
The subject of a further assay is MAPKAPK2. As to conditions: read-out: apparent Kd; compound concentrations: 100 nM and 1000 nM (sheet 'Samples'), CATDS: 7.72685747843148E-2; n = 1.
The test system of another assay is MAP2K1. As to conditions: read-out: apparent Kd, compound concentrations: 100 nM and 1000 nM (sheet 'Samples'), n = 1.
The next assay has as its system PDXK. As to conditions: read-out: apparent Kd, compound concentrations: 100 nM and 1000 nM (sheet 'Samples'), n = 1.
Setting [1] is: compound concentrations:100 nM and 1000 nM (sheet 'Samples').

As for `CN1CCc2ccc(Nc3nccc(-c4c(-c5cccc(NC(=O)c6c(F)cccc6F)c5)nc5ccccn45)n3)cc2C1.Cl` [GSK1010829B], the potency estimated from few doses was 2130 nM in the assay with MAP4K5 (CATDS: 3.0196131161379001E-2); 830 nM with TAOK1 (compound concentrations: 100 nM and 1000 nM (sheet 'Samples'), CATDS: 4.1687643746907199E-2).

For the molecule `N#Cc1cccc(Nc2nccc(-c3cnn4ncccc34)n2)c1` [GW778894X], the potency estimated from few doses in the assay with CSNK1A1 (setting [1]) is 731 nM; with CSNK1D, 199 nM; in the assay with NLK it was 1560 nM; in the assay on TGFBR2, 35.7 nM.

For the molecule `O=S(=O)(c1ccc(-c2ccnc3[nH]ccc23)cc1)N1CCCC1` [GSK846226A], the potency estimated from few doses in the assay on TAOK1 (setting [1]) is 1690 nM.

On to `CC(=O)c1c(-c2ccncc2)[nH]c(-c2ccncc2)c1C` [GW493036X], for which the potency estimated from few doses in the assay with CSNK1A1 (compound concentrations: 100 nM and 1000 nM (sheet 'Samples'), CATDS: 4.1725323261606301E-2) is 874 nM; in the assay on CSNK1D it was 2040 nM; with NQO2 (setting [1]) it was 1110 nM.

As to `CN(C)Cc1ccc(-c2ccc3c(Nc4ccc(Oc5ccccn5)cc4)ccnc3c2)o1` [GW567148X], the potency estimated from few doses with EPHA4 (compound concentrations: 100 nM and 1000 nM (sheet 'Samples'), CATDS: 2.1324962018011699E-2) is 824 nM; in the assay on EPHB1 (compound concentrations: 100 nM and 1000 nM (sheet 'Samples'), CATDS: 2.01059548951249E-2) it was 977 nM; in the assay with EPHB2 (compound concentrations: 100 nM and 1000 nM (sheet 'Samples'), CATDS: 2.3863521838316901E-2), 615 nM; in the assay with EPHB4 (compound concentrations: 100 nM and 1000 nM (sheet 'Samples'), CATDS: 2.5851405238779799E-2), 509 nM.

As for `COc1cc2ncn(-c3cc(OCCCc4ccccc4)c(C(N)=O)s3)c2cc1OC` [GSK205189A], the potency estimated from few doses in the assay with EPHA4 (setting [1]) was 1250 nM; in the assay with EPHB1 (setting [1]) it was 958 nM; with EPHB2 (setting [1]), 697 nM; with EPHB4 (setting [1]), 636 nM.

For `CNC(=O)c1ccccc1Nc1nc(Nc2cccc(CS(C)(=O)=O)c2)ncc1C.O=CO` [GSK1520489A], the potency estimated from few doses in the assay on EPHA2 was 66.2 nM; in the assay on PDGFRB (CATDS: 9.8482456119854799E-3), 1420 nM.

Regarding `O=S(=O)(CCOCc1ccc(-c2ccc3ncnc(Nc4ccc(OCc5cccc(F)c5)c(Cl)c4)c3c2)o1)c1ccccc1` [GW615311X], the potency estimated from few doses in the assay with PIK3CD (CATDS: 0.10575353255485199) is 176 nM.

In the case of `COc1cc2ncn(-c3cc(OCc4ccncc4)c(C(N)=O)s3)c2cc1OC` [GSK336313A], in the assay on NQO1 (setting [1]), the potency estimated from few doses was 1230 nM.

On to `CC(=O)N1CCN(c2ccc(Nc3nccc(-c4sc(C(C)C)nc4-c4cccc(NS(=O)(=O)c5ccccc5)c4)n3)cn2)CC1` [GSK1645872A], for which the potency estimated from few doses in the assay with BUB1 (compound concentrations: 100 nM and 1000 nM (sheet 'Samples'), CATDS: 3.26865073204873E-2) is 604 nM; with PRKD3 (compound concentrations: 100 nM and 1000 nM (sheet 'Samples'), CATDS: 5.5326802343899903E-2), 227 nM.

Consider `Nc1nc(N)c2nc(-c3ccccc3)[nH]c2n1` [SKF-12778], for which the potency estimated from few doses was 972 nM in the assay on CSNK1A1 (setting [1]), 2130 nM with CSNK1D and 1660 nM in the assay on NLK.

With `CC(C)c1nc(-c2cccc(NS(=O)(=O)c3c(F)cccc3F)c2F)c(-c2ccnc(Nc3ccc(N4CCOCC4)nc3)n2)s1` [GSK2008607A], the potency estimated from few doses in the assay with BUB1 (compound concentrations: 100 nM and 1000 nM (sheet 'Samples'), CATDS: 2.5044910199505301E-2) was 721 nM; with PRKD3 (compound concentrations: 100 nM and 1000 nM (sheet 'Samples'), CATDS: 2.5792208741447099E-2), 671 nM.

As to `CC(C)c1nc(-c2ccc(F)c(NS(=O)(=O)c3c(F)cccc3F)c2)c(-c2ccnc(Nc3ccc(N4CCOCC4)nc3)n2)s1` [GSK1804250A], the potency estimated from few doses is 553 nM with BUB1 (setting [1]) and 510 nM with PRKD3 (setting [1]).

For the molecule `Cn1cc(-c2ccc3c(c2)CCN3C(=O)Cc2cc(F)cc(C(F)(F)F)c2)c2c(N)ncnc21` [GSK2635225A], in the assay with PIK3CD (CATDS: 0.457718684353002), the potency estimated from few doses is 139 nM.

For the molecule `CC(=O)N1CCN(c2ccc(Nc3nccc(-c4sc(C(C)C)nc4-c4cccc(NS(=O)(=O)c5cccc(Cl)c5)c4)n3)cn2)CC1` [GSK1660437A], the potency estimated from few doses in the assay on BUB1 (compound concentrations: 100 nM and 1000 nM (sheet 'Samples'), CATDS: 4.8956093582398198E-2) is 873 nM; in the assay with PRKD3 (compound concentrations: 100 nM and 1000 nM (sheet 'Samples'), CATDS: 4.4377312299456101E-2), 1110 nM.

With `Nc1ncc(-c2cn[nH]c2)c2scc(-c3ccc4c(c3)CCN4C(=O)Cc3ccccc3)c12` [GSK2593067A], the potency estimated from few doses in the assay on MAP4K5 (CATDS: 8.2420323237496707E-2) is 674 nM; with PIK3CD (CATDS: 0.15776824540953199) it was 196 nM.

Consider `CS(=O)(=O)Cc1ccc(Nc2nccc(-c3c(-c4cccc(NC(=O)c5c(F)cccc5F)c4)nn4ccccc34)n2)cc1` [GSK323543A], for which, in the assay with MAPKAPK2, the potency estimated from few doses is 870 nM.

Take `N#Cc1cnc2cc(-c3cnc(CNCCN4CCOCC4)s3)ccc2c1Nc1ccc(Oc2ccccc2)cc1` [GW664114X]: the potency estimated from few doses in the assay on MAP2K1 (CATDS: 5.9486551355906997E-2) was 606 nM; with MAP4K5 (CATDS: 0.103025865385486), 199 nM.

In the case of `CC(C)c1nc(-c2cccc(NS(=O)(=O)c3c(F)cccc3F)c2)c(-c2ccnc(Nc3ccc(N4CCOCC4)nc3)n2)s1.Cl` [GSK1723980B], the potency estimated from few doses is 191 nM in the assay with BUB1 (compound concentrations: 100 nM and 1000 nM (sheet 'Samples'), CATDS: 3.0141053938719398E-2); 156 nM in the assay on PRKD3 (compound concentrations: 100 nM and 1000 nM (sheet 'Samples'), CATDS: 3.3451662470077102E-2).

Consider `CN1CCN(Cc2ccc(NC(=O)Nc3ccc(N(C)c4ccnc(Nc5ccc(CS(C)(=O)=O)cc5)n4)cc3)cc2)CC1.Cl` [GW827654A], for which the potency estimated from few doses in the assay with PDGFRB (CATDS: 3.4418079191200303E-2) is 1860 nM.

`Clc1ccc(-c2nn3ncccc3c2-c2ccnc(Nc3ccccc3)n2)cc1` [GW829055X]: the potency estimated from few doses is 1900 nM in the assay on CSNK1A1 (compound concentrations: 100 nM and 1000 nM (sheet 'Samples'), CATDS: 3.2884610425315097E-2); 138 nM with MAP2K1 (CATDS: 0.148171076580532); 1050 nM in the assay with NQO1 (compound concentrations: 100 nM and 1000 nM (sheet 'Samples'), CATDS: 4.2030828964441901E-2).

In the case of `Cn1cc(C2=C(c3ccccc3[N+](=O)[O-])C(=O)NC2=O)c2ccccc21` [RO0317753-000], the potency estimated from few doses with NQO2 (compound concentrations: 100 nM and 1000 nM (sheet 'Samples'), CATDS: 7.9210826703434503E-2) is 1280 nM; in the assay on PDXK (CATDS: 8.6520417055061499E-2), 907 nM.

Consider `Cc1ccc(CC(=O)N2CCc3cc(-c4cn(C)c5ncnc(N)c45)ccc32)cc1` [GSK2634758A], for which the potency estimated from few doses with NQO2 (compound concentrations: 100 nM and 1000 nM (sheet 'Samples'), CATDS: 0.188092935593722) was 1120 nM; in the assay on PDXK (CATDS: 0.16794834883854801), 1390 nM.
